From PubChem BioAssay
Gal4-VP16 FLuc – Gal4-VP16 reporter inhibition counter-screen; Drosophila S2 Gal4-VP16 UAS-luciferase, luminescence, 20 h; actives 3.5% (n = 310,000); Potency, µM (top dose mostly 53.6 µM), for inactives: top-dose activity, negative = inhibition, hits mostly inhibitors;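 also: Gal4-VP16 expression switched on by copper sulfate through the metallothionein promoter; nearly all actives have a fitted effect of over 50% in size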
RORgamma inh – blocks mouse ROR gamma transcriptional activity; Drosophila S2 Gal4-RORgamma UAS-luciferase reporter, 20 h; Potency, µM (doses to about 53.6 µM), without a hit: at the highest dose activity change, negative = inhibition, actives largely listed as inhibitors; actives 5.4% (n = 310,000); P51450; also: nearly all actives have a fitted effect of over 60% in size
Target sequence (P51450 whole entry, looked up, the tested form may be a part): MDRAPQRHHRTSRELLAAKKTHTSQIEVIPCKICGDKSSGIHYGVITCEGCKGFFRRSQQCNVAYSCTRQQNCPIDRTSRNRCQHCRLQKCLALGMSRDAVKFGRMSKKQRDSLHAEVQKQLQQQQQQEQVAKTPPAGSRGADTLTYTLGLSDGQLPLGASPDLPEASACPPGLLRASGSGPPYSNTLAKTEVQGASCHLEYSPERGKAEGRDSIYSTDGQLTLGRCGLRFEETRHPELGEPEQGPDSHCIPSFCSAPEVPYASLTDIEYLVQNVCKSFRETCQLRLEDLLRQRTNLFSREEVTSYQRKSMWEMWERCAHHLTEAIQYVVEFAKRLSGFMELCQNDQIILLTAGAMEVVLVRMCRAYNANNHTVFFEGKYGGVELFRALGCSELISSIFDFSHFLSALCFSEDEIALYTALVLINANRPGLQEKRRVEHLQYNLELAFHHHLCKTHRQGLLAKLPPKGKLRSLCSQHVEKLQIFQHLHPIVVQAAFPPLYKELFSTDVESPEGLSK
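ROR gamma transcriptional activity was tracked as Gal4-UAS luciferase output in stably transfected Drosophila Schneider cells, with compound added 1 hr before 700 uM copper sulfate induction and a 20 hr ambient-temperature incubation.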
KinaseGlo FLuc – counter-screen: inhibitors of Kinase-Glo firefly luciferase; AID 1379; Q27757; Potency, µM (titrated, usually from 38.3 µM), for the others: at the top dose activity change, negative = inhibition, usual class: inhibitors; Kinase-Glo luciferase, ATP luminescence, 8 min; actives 0.28% (n = 200,000); also: nearly all actives have a fitted effect of over 60% in size
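Luminescence was the read-out, taken after 8-minute incubation at ambient temperature. Luciferase turned over luciferin with 10 uM ATP in imidazole pH 7.2 buffer containing KCl, MgCl2, Tween 20 and BSA.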
* marks the source's active call; other numbers are inactive results; [ ] = remark or other dose. An excerpt weighted towards active compounds, which were near 6.2% of everything screened. Calls follow the shape of the dose curve; as a rule, active = well fitted curve in the direction sought with a large enough effect; inconclusive = small, poorly fitted or top-dose-only effect, or another doubt; inactive = no such curve, though single readings can be large; an effect the other way counts as inactive or inconclusive. % is scaled to controls: 0 for no effect and ±100 for the full control effect; potency is read from the fitted curve at half-maximal effect.

`O=C(Nc1nc2ccccc2n1CCN1CCCCC1)c1ccc(Cl)cc1` gave Gal4-VP16 FLuc inconclusive, RORgamma inh -43% and KinaseGlo FLuc -3%.
Cc1cc(NC(=O)c2ccccc2F)n(C(C)(C)C)n1 was read as Gal4-VP16 FLuc 1% and RORgamma inh 4%.
Screening O=C(NCCN1Cc2ccccc2C1=O)c1cccs1 returned Gal4-VP16 FLuc -3%, RORgamma inh 30% and KinaseGlo FLuc 2%.
For CCOC(=O)N1CCN(c2cc(=O)n(-c3ccc(Br)cc3)c(=O)[nH]2)CC1 the results were Gal4-VP16 FLuc -2%, RORgamma inh -27% and KinaseGlo FLuc -2%.
Screening Fc1ccc(-n2cc(-c3ccccc3)c3c(=S)nc[nH]c32)cc1 returned Gal4-VP16 FLuc 1µM* and RORgamma inh 1.3µM*.
`COc1ccc(C(=O)O/N=C(\N)c2ccccn2)cc1` gave Gal4-VP16 FLuc 18µM* and RORgamma inh 14µM*.
`Cc1ccc(N2C(=O)c3cccc4c([N+](=O)[O-])ccc(c34)C2=O)c2cccnc12` gave Gal4-VP16 FLuc -11% and RORgamma inh 25%.
Screening CCCC(C)(C)C(=O)Nc1ccc(Cl)cc1 returned Gal4-VP16 FLuc 1% and RORgamma inh -18%.
CCOC(=O)C(=O)Nc1cc([N+](=O)[O-])ccc1C was read as Gal4-VP16 FLuc -9%, RORgamma inh -1% and KinaseGlo FLuc 5%.
CC(C)NC(=O)C1(c2ccccc2)CC1(Cl)Cl (stereo unspecified) was read as Gal4-VP16 FLuc 0%, RORgamma inh 8% and KinaseGlo FLuc -1%.
`O=C(NC1CCCCC1)C(c1ccco1)N(C(=O)c1csnn1)c1cccc(F)c1` (stereo unspecified) gave Gal4-VP16 FLuc -14% and RORgamma inh -1%.
Cn1ccnc1-c1nc2ccccc2[nH]c1=O was read as Gal4-VP16 FLuc 3.5µM*, RORgamma inh 3.5µM* and KinaseGlo FLuc 2%.
CCOC(=O)c1ccc2nc(NC(C)=O)sc2c1 was read as Gal4-VP16 FLuc 5%, RORgamma inh inconclusive and KinaseGlo FLuc 0%.
O=C(NC(=S)Nc1cccnc1Cl)c1ccc(Cl)cc1 was read as Gal4-VP16 FLuc inconclusive and RORgamma inh 8.9µM*.
CCn1cc(/C=N/NC(=O)c2cc3c(ccc4ccccc43)o2)c2ccccc21 was read as Gal4-VP16 FLuc inconclusive, RORgamma inh 7.1µM* and KinaseGlo FLuc 4%.
Screening CCCN(CCC)C(=O)C1CC(=O)OC12CCCCC2 (stereo unspecified) returned Gal4-VP16 FLuc 3%, RORgamma inh 4% and KinaseGlo FLuc 0%.
Screening Cc1ccc(NC(=O)CSc2nnc(/N=C/N(C)C)s2)cc1 returned Gal4-VP16 FLuc -21%, RORgamma inh 18µM* and KinaseGlo FLuc 2%.
Screening O=C(COc1ccc(Cl)cc1Cl)Nc1ccc(Cl)cn1 returned Gal4-VP16 FLuc inconclusive, RORgamma inh inconclusive and KinaseGlo FLuc -12%.
For C(=N\Nc1nc(N2CCCC2)nc(N2CCCC2)n1)/c1ccccc1OCc1ccccc1 the results were Gal4-VP16 FLuc -21%, RORgamma inh 2.8µM* and KinaseGlo FLuc -3%.
Screening O=C(NCc1cccnc1)c1ccc2c(c1)OCO2 returned Gal4-VP16 FLuc -2%, RORgamma inh 7% and KinaseGlo FLuc -2%.
O=C(CSc1ccccc1)Nc1cc(S(=O)(=O)N2CCOCC2)ccc1N1CCOCC1 was read as Gal4-VP16 FLuc 1%, RORgamma inh 7% and KinaseGlo FLuc 0%.
COc1ccccc1S(=O)Cc1ccc(C(=O)NCc2ccccc2Cl)o1 (stereo unspecified) was read as Gal4-VP16 FLuc 5%, RORgamma inh -1% and KinaseGlo FLuc -2%.
Screening COC(=O)Nc1nc2c(s1)CCCC2 returned Gal4-VP16 FLuc 9%, RORgamma inh inconclusive and KinaseGlo FLuc -2%.
CCN1C(=O)CS/C1=N\S(=O)(=O)c1ccc(Cl)cc1 was read as Gal4-VP16 FLuc -7%, RORgamma inh 5% and KinaseGlo FLuc 0%.
O=C1c2ccccc2C(=O)C1c1nccc2ccccc12 was read as Gal4-VP16 FLuc inconclusive, RORgamma inh inconclusive and KinaseGlo FLuc 8.9µM*.
`CSc1cc(-c2ccncc2)nc(-c2ccc(Cl)cc2)c1` gave Gal4-VP16 FLuc -10% and RORgamma inh -9%.
`CC1CCN(C2(O)C(=O)Nc3ccc([N+](=O)[O-])cc32)CC1` (stereo unspecified) gave Gal4-VP16 FLuc -6%, RORgamma inh -7% and KinaseGlo FLuc 0%.
Screening Cc1ccsc1/C=N/NC(=O)c1ccco1 returned Gal4-VP16 FLuc 2%, RORgamma inh -40% and KinaseGlo FLuc -8%.
Screening CN(C)/C=C1\C(=O)ON=C1c1ccccc1 returned Gal4-VP16 FLuc -11%, RORgamma inh -7% and KinaseGlo FLuc 2%.
For CCN(CC)c1ccc(NC(=O)c2ccco2)c(C)c1 the results were Gal4-VP16 FLuc 5%, RORgamma inh 3% and KinaseGlo FLuc 0%.
`CC1(C)C2CCC1(C)C(NC(=O)/C=C/c1ccccc1)C2` (stereo unspecified) gave Gal4-VP16 FLuc 18µM*, RORgamma inh inconclusive and KinaseGlo FLuc 0%.
`O=C(CCSc1nnc(-c2ccco2)o1)N1CCOCC1` gave Gal4-VP16 FLuc 2%, RORgamma inh 2% and KinaseGlo FLuc 2%.
Screening CC1C2CCC3C4CC=C5CC(N(C)C)CC[C@@]5(C)C4CC[C@@]32CN1C (stereo partly specified) returned Gal4-VP16 FLuc -1%, RORgamma inh -2% and KinaseGlo FLuc -1%.
Screening COc1cc(NC(=O)c2cc(-c3ccc4c(c3)OCO4)on2)cc(OC)c1OC returned Gal4-VP16 FLuc -21% and RORgamma inh -19%.
`C/C(=N\NC(=O)c1ccccc1F)c1cccc(NC(=O)c2ccc(C)cc2)c1` gave Gal4-VP16 FLuc -8% and RORgamma inh -31%.
For COc1cc2c(cc1NC(=O)COC(=O)[C@@H](NC(=O)c1ccccc1)C(C)C)oc1ccccc12 the results were Gal4-VP16 FLuc inconclusive, RORgamma inh 8.9µM* and KinaseGlo FLuc 1%.
For CC(C)(C)OC(=O)[C@H](Cc1ccccc1)NC(=O)c1nc[nH]c1C(=O)N1CCN(C(=O)OC(C)(C)C)CC1 the results were Gal4-VP16 FLuc inconclusive and RORgamma inh 11µM*.
Screening C=CC[n+]1c(-c2ccccc2)csc1NC(C)(C)C returned Gal4-VP16 FLuc -3%, RORgamma inh -13% and KinaseGlo FLuc 2%.
`COc1ccc(NS(=O)(=O)c2ccc(NS(=O)(=O)c3cccs3)cc2)cc1` gave Gal4-VP16 FLuc 2% and RORgamma inh -8%.
Screening CCOC1C(=O)NC(=O)N1Cc1ccccc1 (stereo unspecified) returned Gal4-VP16 FLuc -1% and RORgamma inh -7%.
For COc1cc(C2Nc3ccc4ncccc4c3C3=C2C(=O)CCC3)cc(OC)c1O (stereo unspecified) the results were Gal4-VP16 FLuc 13%, RORgamma inh 2.8µM* and KinaseGlo FLuc 5%.
For O=C(Cc1ccccc1)NNC(=O)Cc1ccccc1 the results were Gal4-VP16 FLuc 4%, RORgamma inh 11% and KinaseGlo FLuc 2%.
`Cc1cccc(C)c1NC(=O)CCCSc1nnc(N)s1` gave Gal4-VP16 FLuc -16%, RORgamma inh 19% and KinaseGlo FLuc -1%.
`C/C(=N\NC(=O)c1ccccn1)c1ccc(Cl)cc1` gave Gal4-VP16 FLuc -29% and RORgamma inh inconclusive.
`O=C(O)c1ccc(CN2C(=O)CSC2=S)cc1` gave Gal4-VP16 FLuc inconclusive, RORgamma inh 10µM* and KinaseGlo FLuc -2%.
